Measurements published in PubChem BioAssay (NCI).
The panel holds about 83,000 compounds, 20% with a hit somewhere; the sample as a whole holds those more often.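 For each line, cells grew in 96-well plates with the test compound present at a single concentration for 48 hours.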 Calls of active or inactive are those of the source. Rule for the calls: active = growth percent below 10; inactive = the rest. Where a SMILES comes first, the peptide text is derived from it. Bridges are numbered along the chain shown (N, C = ends). [ ]: non-standard residue; d: D form. The star is where a group is joined. ξ: configuration not given here. ξNMePhe(4-NMe2) = CNC(Cc1ccc(N(C)C)cc1)C(=O)O; Picolinoyl(3-OH) = O=C(c1ncccc1O)*; ξPip(4-oxo) = O=C1CCNC(C(=O)O)C1; Phg = N[CH](C(=O)O)c1ccccc1; Abu = CC[CH](N)C(=O)O

Assays:
Assay in all cases: NCI-60 one-dose screen, 48 h (100 = growth as untreated, 0 = no growth, -100 = all killed)
Conditions in all cases: 10 µM
[1] = system: NCI-H23 lung
[2] = system: NCI-H226 lung
[3] = system: NCI-H322M lung
[4] = system: HOP-62 NSCLC
[5] = system: NCI-H460 lung
[6] = system: HOP-92 NSCLC
[7] = system: NCI-H522 lung
[8] = system: A549/ATCC NSCLC
[9] = system: 786-0 renal
[10] = system: COLO 205 colon

Measured: growth

C#C[C@H]1CCCCCC1O (stereo partly drawn)
inactive: [1] 95.7% | [2] 96.5% | [3] 104% | [4] 105% | [5] 106% | [6] 87% | [7] 94.8% | [8] 105% | [9] 103% | [10] 111%

O=C(Cc1nc2ccc([N+](=O)[O-])cc2nc1CC(=O)c1ccccc1)c1ccccc1
inactive: [1] 43.9% | [2] 68% | [3] 61% | [4] 79.8% | [5] 52.9% | [6] 71.5% | [7] 31.5% | [8] 58.8% | [9] 42% | [10] 91.3%

O=C(O)C(c1ccccc1)C(O)c1ccccc1 (stereo not drawn)
inactive: [1] 104% | [2] 77.8% | [3] 97.6% | [4] 101% | [5] 106% | [6] 93% | [7] 96.1% | [8] 90.8% | [9] 107%

CC(=O)c1ccc(C(C)(C)C)cc1
inactive: [1] 95.7% | [2] 98.4% | [3] 104% | [4] 91.9% | [5] 106% | [6] 80.6% | [7] 99.6% | [8] 101% | [9] 100%

CCCCNC(=O)C(=O)NCCCC
inactive: [1] 105% | [2] 106% | [3] 104% | [4] 108% | [5] 115% | [6] 104% | [7] 112% | [8] 111% | [9] 101% | [10] 117%

CCOC(=O)c1cc(/C=C/c2cccc(Cl)c2)on1
inactive: [1] 81.1% | [2] 95.1% | [3] 96.1% | [4] 99.9% | [5] 99.3% | [6] 88.8% | [7] 74.6% | [8] 104% | [9] 97.7% | [10] 119%

COc1ccc(C2(O)CCCCC2)cc1
inactive: [1] 97.9% | [2] 92.1% | [3] 105% | [4] 102% | [5] 105% | [6] 73.2% | [7] 99.7% | [8] 101% | [9] 98.5% | [10] 112%

C#CCSc1nnnn1-c1ccc(Br)c(C)c1
inactive: [1] 89.7% | [2] 74.6% | [3] 107% | [4] 102% | [5] 97% | [6] 69.9% | [7] 71.1% | [8] 92.8% | [9] 89.1% | [10] 135%

COc1ccc2c(NCCCCCCCCNc3c4ccccc4nc4cc(OC)ccc34)c3ccccc3nc2c1
active: [1] -92.2% | [2] -65.3% | [3] -74.3% | [4] -99.2% | [5] -100% | [6] -100% | [7] -74.1% | [8] -64.7% | [9] -100% | [10] -100%

CCOc1ccc2[nH]c(=S)sc2c1
inactive: [1] 94.4% | [2] 109% | [3] 105% | [4] 99.1% | [5] 110% | [6] 82.2% | [7] 104% | [8] 103% | [9] 99.7% | [10] 112%

CC(C)=NNc1ccc([N+](=O)[O-])cc1[N+](=O)[O-]
inactive: [1] 95.5% | [2] 98.3% | [3] 87.9% | [4] 87.9% | [5] 88.1% | [6] 80.2% | [7] 82.1% | [8] 83.2% | [9] 93.8% | [10] 84.9%

CCC1NC(=O)C(NC(=O)c2ncccc2O)C(C)OC(=O)C(c2ccccc2)NC(=O)C2CC(=O)CCN2C(=O)C(Cc2ccc(N(C)C)cc2)N(C)C(=O)C2CCCN2C1=O (stereo not drawn) (tested in a mixture with another compound) ({Picolinoyl(3-OH)}-T[Abu]P[ξNMePhe(4-NMe2)][ξPip(4-oxo)][Phg]; ester 1-C; configuration not given here)
inactive: [1] 19.7% | [2] 56.7% | [3] 87.2% | [4] 87.7% | [5] 26.2% | [6] 53.8% | [7] 66% | [8] 28.1% | [9] 67.4% | [10] 27%

CN(C)CCC(=O)c1ccc(O)cc1
inactive: [1] 97% | [2] 99% | [3] 106% | [4] 107% | [5] 103% | [6] 98.5% | [7] 102% | [8] 103% | [9] 108%

CC(=O)Oc1ccc(Br)cc1C(=O)O
inactive: [1] 98.6% | [2] 99% | [3] 101% | [4] 86.9% | [5] 106% | [6] 97.8% | [7] 91.4% | [8] 103% | [9] 97.4%

CC(C)=C(NC(=O)c1ccccc1)C(=O)O
inactive: [1] 107% | [2] 103% | [3] 104% | [4] 115% | [5] 111% | [6] 84.5% | [7] 92.3% | [8] 105% | [9] 112% | [10] 112%

Cc1ccc(/C=C2\SC(=S)N(c3ccc(F)cc3)C2=O)o1
inactive: [1] 88.3% | [2] 72.4% | [3] 90.2% | [4] 83.1% | [5] 33.7% | [6] 87.6% | [7] 70.6% | [8] 87.5% | [9] 40.2% | [10] 92.4%

COC(=O)C(C)Oc1ccc(OC#N)cc1 (stereo not drawn)
inactive: [1] 95% | [2] 97.3% | [3] 100% | [4] 98.2% | [5] 103% | [6] 95.3% | [7] 103% | [8] 99.4% | [9] 102% | [10] 107%

O/N=C/c1ccc(O)cc1O
inactive: [1] 105% | [2] 108% | [3] 117% | [4] 101% | [5] 109% | [6] 92% | [7] 86% | [8] 91.4% | [9] 108% | [10] 111%

N#Cc1c(N)sc(=S)c2c1CCCC2
inactive: [1] 101% | [2] 104% | [3] 123% | [4] 104% | [5] 115% | [6] 103% | [7] 102% | [8] 105% | [9] 104% | [10] 111%

O=C(c1ccccc1)C1CCC1
inactive: [1] 102% | [2] 102% | [3] 101% | [4] 94.5% | [5] 107% | [6] 86.6% | [7] 85.9% | [8] 71.6% | [9] 107% | [10] 112%

COc1ccc(NC(=O)CCl)cc1
inactive: [1] 61.7% | [2] 82.5% | [3] 99.1% | [4] 81.1% | [5] 83.1% | [6] 87.3% | [7] 47.8% | [8] 84.6% | [9] 80.7%

CCOc1ccc(I)cc1
inactive: [1] 96.7% | [2] 103% | [3] 120% | [4] 107% | [5] 108% | [6] 90.3% | [7] 105% | [8] 104% | [9] 109% | [10] 111%

NC(=O)N/N=C\c1ccco1
inactive: [1] 108% | [2] 102% | [3] 94.1% | [4] 112% | [5] 117% | [6] 102% | [7] 92.1% | [8] 110% | [9] 104% | [10] 119%

N#CCc1ccc([N+](=O)[O-])cc1
inactive: [1] 98.5% | [2] 98.2% | [3] 99.1% | [4] 90.7% | [5] 102% | [6] 92.7% | [7] 101% | [8] 96.6% | [9] 106% | [10] 105%

CC1(C)N=C(N)N=C(N)N1c1cccc(Br)c1
inactive: [1] 20.8% | [2] 58.8% | [3] 46.9% | [4] 15.4% | [5] 18.2% | [6] 83% | [7] 52.5% | [8] 30.6% | [9] 10.3%

O=C(CCNNC(=O)c1ccncc1)NCc1ccccc1
inactive: [1] 95.8% | [2] 90.7% | [3] 110% | [4] 98.3% | [5] 102% | [6] 97.8% | [7] 58.2% | [8] 104% | [9] 107%

CCOC(=O)/C(=C/c1ccc(OC)cc1)N(CC)CC
inactive: [1] 96.3% | [2] 97% | [3] 105% | [4] 103% | [5] 103% | [6] 81.4% | [7] 94.1% | [8] 101% | [9] 103% | [10] 115%
